# Assay results from PubChem BioAssay (NCATS).
# Inconclusive results are not listed. A call without a number means that no potency is given here. Activity calls are given as the source filed them. Calls come from the whole dose curve; as a rule, active = well fitted curve in the direction sought with a large enough effect; inconclusive = small, poorly fitted or top-dose-only effect, or another doubt; inactive = no such curve, though single readings can be large; an effect the other way counts as inactive or inconclusive.
# How the values were obtained:
# [1] = qHTS of pediatric cancer cell lines to identify multiple opportunities for drug repurposing: Confirmatory screen for TC32 cells (AID 1347118);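 note: cells exposed to compound for 48 h before the read; nearly all actives have a fitted effect of over 65% in size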; note: potency is the fitted concentration of half-maximal effect
# How it was run: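 Luminescent ATP read-out (CellTiter-Glo) of metabolically active TC32 cells after 48 h exposure. Concentration-response curves came from 11-point (MIPE, 0.78 nM–46 µM) or 8-point (NPC, 0.59 nM–46 µM) primary titrations; follow-up used 11 points.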
# [2] = qHTS of pediatric cancer cell lines to identify multiple opportunities for drug repurposing: Confirmatory screen for RD cells (AID 1347124);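 note: cells exposed to compound for 48 h before viability readout; nearly all actives have a fitted effect of over 65% in size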; note: potency is the fitted concentration of half-maximal effect
# How it was run: (§1)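 Viability after 48 h compound treatment at 37C, 500-1,000 cells/well, read as ATP luminescence with CellTiter-Glo. Primary screens used 11-point (MIPE, 0.78 nM-46 µM) or 8-point (NPC, 0.59 nM-46 µM) final concentrations; follow-up screens used 11-point dilutions.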
# [3] = qHTS of pediatric cancer cell lines to identify multiple opportunities for drug repurposing: Confirmatory screen for Saos-2 cells (AID 1347127); note: nearly all actives have a fitted effect of over 60% in size; note: potency is the fitted concentration of half-maximal effect
# How it was run: as §1
# [4] = qHTS of pediatric cancer cell lines to identify multiple opportunities for drug repurposing: Confirmatory screen for OHS-50 cells (AID 1347128);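 note: compound exposure lasted 48 h at 37 degrees C; nearly all actives have a fitted effect of over 55% in size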; note: potency is the fitted concentration of half-maximal effect
# How it was run: as §1
# [5] = molecular target: N-terminal Xaa-Pro-Lys N-methyltransferase 1 (Homo sapiens) (UniProt Q9BV86); assay: qHTS Assay for Inhibitors of N-terminal methyltransferase 1 (NTMT1): LOPAC validation of the NTMT1 SAHH-coupled ThioGlo3 Assay (AID 1347143);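 note: SAH from peptide methylation measured as thiol fluorescence via SAHH coupling and ThioGlo3; nearly all actives have a fitted effect of over 70% in size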; note: potency is the fitted concentration of half-maximal effect
# Sequence of N-terminal Xaa-Pro-Lys N-methyltransferase 1 (Homo sapiens) (Q9BV86 whole entry, looked up): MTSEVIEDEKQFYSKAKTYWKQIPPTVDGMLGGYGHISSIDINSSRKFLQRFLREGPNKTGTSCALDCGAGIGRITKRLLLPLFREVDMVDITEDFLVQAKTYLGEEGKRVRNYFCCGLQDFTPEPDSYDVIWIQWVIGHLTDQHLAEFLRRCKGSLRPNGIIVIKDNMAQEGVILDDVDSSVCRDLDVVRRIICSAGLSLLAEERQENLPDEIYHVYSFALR
# How it was run: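 Recombinant human NTMT1 (125nM) was pre-incubated 1 min at room temperature with compounds over a concentration range, then a mix of 100uM SAM, 10uM SAHH and 15uM ThioGlo3 (concentrations in added reagent) was added. ThioGlo3 fluorescence (ex 340/em 450nm) after 30 min was normalized to the initial reading.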
# Furin (Homo sapiens) = Furin (Homo sapiens) (UniProt P09958); assay: Furin counterscreen qHTS for Zika virus inhibitors (AID 1347149);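 note: purified recombinant full-length human furin enzyme at 5 nM; fluorescence gain from furin cutting a BOC-RVRR-AMC peptide substrate over 15 min; top concentration of the series differs between compounds; nearly all actives have a fitted effect of over 70% in size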
# Sequence of Furin (Homo sapiens) (P09958 whole entry, looked up): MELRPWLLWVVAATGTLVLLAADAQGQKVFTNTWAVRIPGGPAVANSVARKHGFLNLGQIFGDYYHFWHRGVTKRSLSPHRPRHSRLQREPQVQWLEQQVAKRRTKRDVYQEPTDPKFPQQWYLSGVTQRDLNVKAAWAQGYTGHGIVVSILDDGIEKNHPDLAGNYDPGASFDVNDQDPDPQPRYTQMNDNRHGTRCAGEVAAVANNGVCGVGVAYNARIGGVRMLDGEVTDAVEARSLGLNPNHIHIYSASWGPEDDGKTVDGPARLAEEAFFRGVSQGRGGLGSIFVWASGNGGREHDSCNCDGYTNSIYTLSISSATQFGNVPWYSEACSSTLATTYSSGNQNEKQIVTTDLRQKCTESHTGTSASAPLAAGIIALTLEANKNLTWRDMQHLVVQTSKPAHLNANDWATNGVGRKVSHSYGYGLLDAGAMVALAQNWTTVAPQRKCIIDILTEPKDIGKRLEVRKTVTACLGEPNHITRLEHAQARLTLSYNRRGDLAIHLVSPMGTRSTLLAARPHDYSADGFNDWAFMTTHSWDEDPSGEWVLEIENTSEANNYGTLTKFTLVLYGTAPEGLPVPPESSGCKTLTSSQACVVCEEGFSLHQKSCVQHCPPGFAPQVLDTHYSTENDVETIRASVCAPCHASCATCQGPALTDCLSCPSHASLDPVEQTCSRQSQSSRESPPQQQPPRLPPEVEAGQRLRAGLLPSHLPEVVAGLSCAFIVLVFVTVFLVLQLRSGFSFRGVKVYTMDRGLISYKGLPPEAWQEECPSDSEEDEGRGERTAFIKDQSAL
# How it was run: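 Fluorogenic cleavage of BOC-RVRR-AMC (2 microM final, Km ~15 µM) was monitored (ex 340, em 450 nm) at 37C after 15 min RT preincubation of 5 nM furin with compounds in HEPES pH 7.0 buffer with CaCl2 and Triton X-100. Percent inhibition was fitted to a 4-parameter Hill curve.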
# [6] = tested on: Zika virus NS2B-NS3 protease (unlinked); assay: Optimization of GU AMC qHTS for Zika virus inhibitors: Unlinked NS2B-NS3 protease assay (AID 1347151); note: series mostly up to about 52 µM; nearly all actives have a fitted effect of over 80% in size
# How it was run: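 Noncovalent NS2B hydrophilic domain–NS3 protease complex (25 nM final) in 10 mM Tris-HCl pH 8.0, 0.01% Tween 20; AMC substrate, room temperature 15 min (~20% conversion); fluorescence change normalized, 4-parameter Hill fit.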
# [7] = tested on: Zika virus NS2B-NS3 protease; assay: Primary screen GU AMC qHTS for Zika virus inhibitors (AID 1347154); note: nearly all actives have a fitted effect of over 70% in size; note: potency is the fitted concentration of half-maximal effect
# How it was run: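 Unlinked Zika NS2B hydrophilic domain–NS3 protease complex at 25 nM in 10 mM Tris-HCl pH 8.0, 0.01% Tween 20, with an AMC peptide substrate. Fluorescence change (340/450 nm) over 15 min at room temperature, normalized to controls, fitted to 4-parameter Hill.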
# [8] = qHTS of pediatric cancer cell lines to identify multiple opportunities for drug repurposing: Confirmatory screen for Rh41 cells (AID 1347123);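 note: 48 h compound exposure; nearly all actives have a fitted effect of over 60% in size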; note: potency is the fitted concentration of half-maximal effect
# How it was run: as §1
# [9] = qHTS of pediatric cancer cell lines to identify multiple opportunities for drug repurposing: Confirmatory screen for Rh18 cells (AID 1347125); note: nearly all actives have a fitted effect of over 55% in size; note: potency is the fitted concentration of half-maximal effect
# How it was run: as §1
# [10] = qHTS of pediatric cancer cell lines to identify multiple opportunities for drug repurposing: Confirmatory screen for Rh30 cells (AID 1347126); note: nearly all actives have a fitted effect of over 55% in size; note: potency is the fitted concentration of half-maximal effect
# How it was run: as §1
# [11] = qHTS of pediatric cancer cell lines to identify multiple opportunities for drug repurposing: Confirmatory screen for SK-N-SH cells (AID 1347129);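 note: cells exposed to compound for 48 h before viability read; nearly all actives have a fitted effect of over 60% in size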; note: potency is the fitted concentration of half-maximal effect
# How it was run: as §1
# [12] = tested on: Zika virus NS2B-NS3 protease (unlinked complex); assay: Primary screen GU Rhodamine qHTS for Zika virus inhibitors: Unlinked NS2B-NS3 protease assay (AID 1347159); note: nearly all actives have a fitted effect of over 60% in size; note: potency is the fitted concentration of half-maximal effect
# How it was run: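 Percent inhibition derives from the 15-min fluorescence change (ex 480, em 540 nm), normalized to no-enzyme and no-inhibitor wells. Reactions contained 25 nM NS2B-NS3 complex and 1.5 microM substrate in 10 mM Tris-HCl pH 8.0.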
# [13] = tested on: Zika virus NS2B-NS3 protease (linked construct); assay: Primary screen NINDS Rhodamine qHTS for Zika virus inhibitors (AID 1347160); note: nearly all actives have a fitted effect of over 55% in size
# How it was run: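 In 10 mM Tris-HCl pH 8.0 containing 0.01% Tween 20, linked NS2B-NS3 protease (25 nM final) is exposed to test compounds for 15 min. Cleavage of 1.5 microM Rhodamine110 substrate is tracked by fluorescence over 15 min.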
# [14] = qHTS of pediatric cancer cell lines to identify multiple opportunities for drug repurposing: Confirmatory screen for U-2 OS cells (AID 1347122); note: nearly all actives have a fitted effect of over 65% in size; note: potency is the fitted concentration of half-maximal effect
# How it was run: as §1
# [15] = qHTS of pediatric cancer cell lines to identify multiple opportunities for drug repurposing: Confirmatory screen for BT-37 cells (AID 1347117); note: potency is the fitted concentration of half-maximal effect
# How it was run: as §1
# [16] = tested on: Zika virus NS2B-NS3 protease (linked construct); assay: Confirmatory screen NINDS AMC qHTS for Zika virus inhibitors (AID 1347152);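 note: AMC fluorescence gain from cleaved Bz-Nle-KRR-AMC substrate over 15 min; top concentration of the series differs between compounds; nearly all actives have a fitted effect of over 70% in size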
# How it was run: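 Linked NS2B-NS3 protease, 1 nM, in 10 mM Tris-HCl pH 8.0, 0.01% Tween 20; compounds preincubated 15 min at room temperature. Nle-KRR-AMC 10 microM (Km 18.3 µM); 15-min fluorescence change (340/450 nm) fitted to 4-parameter Hill.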
# [17] = tested on: Zika virus NS2B-NS3 protease (unlinked complex); assay: Confirmatory screen GU AMC qHTS for Zika virus inhibitors (AID 1347153); note: nearly all actives have a fitted effect of over 70% in size
# How it was run: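 Compounds were preincubated 15 min at room temperature with 25 nM noncovalent NS2B-NS3 protease at pH 8.0; AMC substrate added at 10 microM and 15-min fluorescence gain (340/450 nm) converted to percent inhibition, fitted 4-parameter.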
structure (smiles),measurement,setting,value
Cn1cnc([N+](=O)[O-])c1Sc1ncnc2nc[nH]c12,Potency,[1],1.34 µM (active)
same,Potency,[2],inactive
same,Potency,[3],inactive
same,Potency,[4],4.24 µM (active)
same,Potency,[5],inactive
same,Potency,Furin (Homo sapiens),inactive
same,Potency,[6],inactive
same,Potency,[7],inactive
CCC(C)n1ncn(-c2ccc(N3CCN(c4ccc(OC[C@H]5CO[C@](Cn6cncn6)(c6ccc(Cl)cc6Cl)O5)cc4)CC3)cc2)c1=O (stereo partly specified),Potency,[1],3.29 µM (active)
same,Potency,[8],11.7 µM (active)
same,Potency,[2],inactive
same,Potency,[9],inactive
same,Potency,[10],inactive
same,Potency,[3],inactive
same,Potency,[11],14.8 µM (active)
same,Potency,[7],inactive
same,Potency,[12],inactive
same,Potency,[13],inactive
Cn1cnc2c(F)c(Nc3ccc(Br)cc3Cl)c(C(=O)NOCCO)cc21,Potency,[1],inactive
same,Potency,[14],16.5 µM (active)
same,Potency,[8],inactive
same,Potency,[2],inactive
same,Potency,[9],inactive
same,Potency,[10],inactive
same,Potency,[3],inactive
same,Potency,[7],inactive
same,Potency,[12],inactive
same,Potency,[13],inactive
NC(=O)c1ccc(I)c([N+](=O)[O-])c1,Potency,[15],inactive
same,Potency,[1],39 µM (active)
same,Potency,[14],inactive
same,Potency,[8],43.7 µM (active)
same,Potency,[2],inactive
same,Potency,[9],inactive
same,Potency,[3],inactive
same,Potency,[4],inactive
same,Potency,[11],55.4 µM (active)
same,Potency,[7],inactive
OC[C@H](Cc1ccccc1)Nc1nc(Oc2ccc3c(c2)CCC3)nc2c1ncn2Cc1ccc(-c2ccccc2)cc1,Potency,[15],inactive
same,Potency,[2],inactive
same,Potency,[9],inactive
same,Potency,[11],inactive
same,Potency,[7],inactive
C[C@]1(c2nc3c(C(N)=O)cccc3[nH]2)CCCN1,Potency,[1],18.5 µM (active)
same,Potency,[14],inactive
same,Potency,[8],inactive
same,Potency,[2],inactive
same,Potency,[9],inactive
same,Potency,[10],inactive
same,Potency,[3],inactive
same,Potency,[4],inactive
same,Potency,[11],inactive
same,Potency,[7],inactive
COc1ccc(-c2ccc3c(N4CCOC[C@H]4C)nc(N4CCOC[C@H]4C)nc3n2)cc1CO,Potency,[15],0.233 µM (active)
same,Potency,[1],0.208 µM (active)
same,Potency,[14],0.329 µM (active)
same,Potency,[8],0.233 µM (active)
same,Potency,[10],0.185 µM (active)
same,Potency,[3],0.928 µM (active)
same,Potency,[4],2.08 µM (active)
same,Potency,[11],0.526 µM (active)
same,Potency,[7],6.81 µM (active)
O=C(c1cc(Cc2n[nH]c(=O)c3ccccc23)ccc1F)N1CCN(C(=O)C2CC2)CC1,Potency,[1],inactive
same,Potency,[8],9.27 µM (active)
same,Potency,[2],inactive
same,Potency,[9],inactive
same,Potency,[10],inactive
same,Potency,[3],inactive
same,Potency,[4],inactive
same,Potency,[11],14.8 µM (active)
same,Potency,[7],inactive
same,Potency,[12],inactive
same,Potency,[13],inactive
CN1CCN(CCCN2c3ccccc3Sc3ccc(C(F)(F)F)cc32)CC1,Potency,[15],23.3 µM (active)
same,Potency,[14],23.3 µM (active)
same,Potency,[8],14.7 µM (active)
same,Potency,[2],23.3 µM (active)
same,Potency,[9],20.8 µM (active)
same,Potency,[3],20.8 µM (active)
same,Potency,[4],20.8 µM (active)
same,Potency,[11],16.6 µM (active)
same,Potency,[5],44.7 µM (active)
same,Potency,[6],inactive
same,Potency,[16],inactive
same,Potency,[17],inactive
same,Potency,[7],inactive
COc1ccc(-c2oc3cc(OC)ccc3c2C(=O)c2ccc(C#N)cc2)cc1,Potency,[15],inactive
same,Potency,[14],inactive
same,Potency,[8],inactive
same,Potency,[2],inactive
same,Potency,[9],inactive
same,Potency,[10],inactive
same,Potency,[3],inactive
same,Potency,[4],inactive
same,Potency,[11],inactive
same,Potency,[7],inactive
CCOc1cc(N2CCC(O)CC2)ccc1Nc1ncc2c(n1)N(C)c1ccccc1C(=O)N2C,Potency,[15],7.37 µM (active)
same,Potency,[1],0.928 µM (active)
same,Potency,[11],7.43 µM (active)
same,Potency,[7],inactive
CNCc1ccc(-c2[nH]c3cc(F)cc4c3c2CCNC4=O)cc1,Potency,[1],5.85 µM (active)
same,Potency,[14],inactive
same,Potency,[8],16.5 µM (active)
same,Potency,[2],inactive
same,Potency,[9],inactive
same,Potency,[10],inactive
same,Potency,[3],inactive
same,Potency,[4],inactive
same,Potency,[7],24.1 µM (active)
same,Potency,[12],inactive
same,Potency,[13],inactive
COc1cc(Nc2ncc3c(n2)-c2ccc(Cl)cc2C(c2c(F)cccc2OC)=NC3)ccc1C(=O)O,Potency,[1],0.147 µM (active)
same,Potency,[14],10.4 µM (active)
same,Potency,[2],inactive
same,Potency,[9],inactive
same,Potency,[10],inactive
same,Potency,[3],18.5 µM (active)
same,Potency,[4],inactive
same,Potency,[7],inactive
same,Potency,[12],20 µM (active)
same,Potency,[13],inactive
COc1cccc2cc(-c3nc(C4CCC(C(=O)O)CC4)n4ncnc(N)c34)[nH]c12 (stereo unspecified),Potency,[15],inactive
same,Potency,[1],inactive
same,Potency,[8],2.08 µM (active)
same,Potency,[2],inactive
same,Potency,[10],10.4 µM (active)
same,Potency,[4],inactive
same,Potency,[11],10.5 µM (active)
same,Potency,[12],inactive
same,Potency,[13],inactive
Nc1nc2ccc(OC(F)(F)F)cc2s1,Potency,[1],inactive
same,Potency,[8],inactive
same,Potency,[2],inactive
same,Potency,[9],inactive
same,Potency,[10],inactive
same,Potency,[4],18.5 µM (active)
same,Potency,[11],inactive
same,Potency,[5],inactive
same,Potency,[6],inactive
same,Potency,[7],inactive
O=C1CCC(N2C(=O)c3ccccc3C2=O)C(=O)N1 (stereo unspecified),Potency,[5],inactive
same,Potency,[6],inactive
same,Potency,[7],inactive
OC(CCN1CCCCC1)(c1ccccc1)C1CC2C=CC1C2 (stereo unspecified),Potency,[5],inactive
same,Potency,[6],inactive
same,Potency,[7],inactive
